From PubChem BioAssay (NCI) come the findings set out here.

The panel holds about 83,000 compounds, 20% with a hit somewhere; the sample as a whole holds those more often.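 Interpretation: 100, growth as untreated; towards 0, rising growth inhibition; 0, no net growth; 0 to -100, cell death. Compounds scoring below 10 were considered active.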 Values without a mark were called inactive. Activity calls are given as the source filed them.

Holding throughout (assay): NCI-60 one-dose screen, 48 h (100 = growth as untreated, 0 = no growth, -100 = all killed)
Test [1] concerns NCI-H23 lung. Conditions: 10 µM unless noted.
For test [2], the system named is NCI-H226 lung. Conditions: 10 µM unless noted.
Test [3] concerns NCI-H322M lung. Conditions: 10 µM unless noted.
For test [4], the system named is HOP-62 NSCLC. Conditions: 10 µM unless noted.
For test [5], the system named is NCI-H460 lung. The following applies: 10 µM unless noted.
In test [6] the test system is HOP-92 NSCLC. The following applies: 10 µM unless noted.
For test [7], the system named is NCI-H522 lung. Conditions: 10 µM unless noted.
The test system of test [8] is A549/ATCC NSCLC. Conditions: 10 µM unless noted.
Test [9] concerns 786-0 renal. Conditions: 10 µM unless noted.
The test system of test [10] is COLO 205 colon. The following applies: 10 µM unless noted.
For test [11], the system named is DU-145 prostate. Conditions: 10 µM unless noted.
Test [12] concerns MALME-3M melanoma. Conditions: 10 µM unless noted.
In test [13] the test system is MDA-MB-231 breast. Conditions: 10 µM unless noted.
Test [14] has as its system RXF 393 renal. The following applies: 10 µM unless noted.
The test system of test [15] is SF-268 CNS. Conditions: 10 µM unless noted.
Test [16] has as its system SF-295 CNS. Conditions: 10 µM unless noted.
For test [17], the system named is SF-539 CNS. Conditions: 10 µM unless noted.
Test [18] deals with UACC-257 melanoma. Conditions: 10 µM.
Test [19] has as its system M14 melanoma. Conditions: 10 µM unless noted.
The test system of test [20] is K-562 leukemia. Conditions: 10 µM unless noted.

With `CCCCC(N)(C(=O)O)C1CCCC1` (stereo unspecified), the growth in test [1] is 106%; in [2], 101%; in test [3] it was 101%; in [4], 112%; in test [5], 107%; in [6], 102%. The growth was 102% in [7]; 94.4% in [8]; 96% in test [9]; 123% in test [10]; 122% in [11]; 127% in test [12]. Besides, the growth in [13] is 105%; in test [14], 106%; in [15], 107%; in test [16], 98.8%; in [17] it was 96.7%; in [18], 87.2%. The growth in test [19] is 107%.
Regarding `O=C1CCCCC=C1C[N+](=O)[O-]`, the growth was 91.5% in test [1]; 86.3% in [2]; 105% in [3]; 107% in [4]; 102% in [5]; 90% in [6]. For the same compound, the growth in test [7] was -12.3% (active); in test [8], 121%; in [9], 102%; in [10], 43%; in [11], 106%; in test [20], 27.8%. Moreover, the growth is 73.2% in test [12]; 107% in test [13]; 94.2% in test [15]; 97.7% in [16]; 101% in [17]; 91.3% in [19].
As for `COc1cc(CNC(=O)CSc2nc3ccccc3c(=O)n2Cc2cc(OC)c(OC)c(OC)c2)cc(OC)c1OC`, the growth in test [1] was 105%; in [2], 94.5%; in test [3], 95.4%; in test [4], 94%; in test [5], 108%; in test [6], 106%. The growth was 81.2% in test [7]; 97% in test [8]; 101% in test [9]; 105% in test [10]; 108% in test [11]; 97.5% in [12]. In addition, the growth is 94.4% in test [13]; 97.4% in test [14]; 97.5% in test [15]; 105% in test [16]; 96.3% in test [17]; 94.2% in [18]. In addition, the growth in test [19] was 97.2%.
On to `CCCCCCCCCCCCOB(OCCCCCCCCCCCC)OCCCCCCCCCCCC`, for which the growth in test [1] is 88.3%; in test [2] it was 99.3%; in test [3], 101%; in [4], 94.5%; in [5], 109%; in test [6], 101%. The growth is 95.2% in test [7]; 97.8% in [8]; 120% in test [9]; 98.2% in test [10]; 100% in test [11]; 92.5% in test [20]. Besides, the growth in test [12] is 90.4%; in [14], 114%; in test [15] it was 97.2%; in test [16] it was 104%; in test [17], 106%; in test [18] it was 95.4%. The growth in test [19] was 117%.
Regarding `CC(=O)C1CCC(C)=CC1=O` (stereo unspecified), the growth was 102% in test [1]; 104% in test [2]; 85.8% in [3]; 111% in test [4]; 106% in test [5]; 96.9% in [6]. In addition, the growth in test [7] was 89.7%; in [8] it was 98.3%; in test [9], 91.8%; in test [10] it was 116%; in [11], 114%; in [12], 93.4%. The growth was 104% in test [13]; 113% in test [14]; 99.1% in test [15]; 101% in test [16]; 99.6% in [17]; 92.8% in test [18]. In addition, the growth in [19] was 97.5%.
As to `O=C(CC(O)c1ccncc1)c1ccccc1` (stereo unspecified), the growth is -18.6% (active) in test [1]; 9.03% (active) in [2]; -8.53% (active) in test [3]; 22.9% in [4]; 102% in test [5]; 10.2% in [6]. Also, the growth in test [7] was -36.6% (active); in test [8] it was 15.5%; in test [9], 9.96% (active); in test [10], -54.7% (active); in [11], 3.98% (active); in [20] it was 57.9%. Further, the growth in [12] is 91.9%; in [14], -69.4% (active); in test [15] it was 74.9%; in test [16], 51.8%; in test [17], 8.03% (active); in test [18] it was 83.1%. In addition, in test [19], the growth was 90.8%.
Consider `CC(=O)OCC1OC(OCC2OC(OC(C)=O)C(OC(C)=O)C(OC(C)=O)C2OC(C)=O)C(OC(C)=O)C(OC(C)=O)C1OC(C)=O` (stereo unspecified), for which the growth in [1] was 103%; in test [2], 83.1%; in test [3] it was 101%; in test [4], 97.5%; in test [5], 104%; in test [6] it was 91.7%. In addition, the growth in [7] was 104%; in [8], 94.4%; in [9], 103%; in [10], 107%; in [11], 110%; in [20] it was 106%. Besides, the growth was 108% in [12]; 71% in test [14]; 105% in [15]; 99.3% in [16]; 108% in [17]; 95.8% in test [18]. Also, the growth in test [19] was 107%.
On to `Nc1nc(-c2ccccc2)cs1`, for which the growth in test [1] was 111%; in test [2], 93.3%; in test [3], 109%; in test [4], 97%; in test [5] it was 109%; in test [6], 101%. Moreover, the growth was 102% in [7]; 95.6% in test [8]; 105% in [9]; 108% in [10]; 104% in test [11]; 114% in [20]. The growth in [13] was 104%; in test [14], 120%; in [15] it was 96.4%; in [16], 104%; in test [17], 99.1%; in test [18], 98.5%. The growth in [19] was 97.2%.
